Hits are enriched below; roughly 2.5% of the tested compounds scored in any of these assays.
POLI inh = DNA polymerase iota (human) inhibition; Q9UNA4; AID 588590; hit rate 1% among 390,000; Pol iota fluorescent replication assay, 10 min; Potency, µM (doses to about 115 µM), actives largely listed as inhibitors
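Pol iota at 10 nM preincubated 15 min with compounds at room temperature; reaction started with fluorescent substrate, 50 nM final. Fluorescence read kinetically at 0 and 10 min; buffer-only wells as negative control.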
L3MBTL1 block = L3MBTL1 (human) inhibition; Q9Y468; AlphaScreen L3MBTL1–H3K9me1 peptide binding; Potency, µM (titrated, usually from 57.1 µM), most hits filed as inhibitors; hit rate 0.66% among 230,000; AID 485360; also: nearly all actives have a fitted effect of over 60% in size
Target sequence (Q9Y468 whole entry, looked up): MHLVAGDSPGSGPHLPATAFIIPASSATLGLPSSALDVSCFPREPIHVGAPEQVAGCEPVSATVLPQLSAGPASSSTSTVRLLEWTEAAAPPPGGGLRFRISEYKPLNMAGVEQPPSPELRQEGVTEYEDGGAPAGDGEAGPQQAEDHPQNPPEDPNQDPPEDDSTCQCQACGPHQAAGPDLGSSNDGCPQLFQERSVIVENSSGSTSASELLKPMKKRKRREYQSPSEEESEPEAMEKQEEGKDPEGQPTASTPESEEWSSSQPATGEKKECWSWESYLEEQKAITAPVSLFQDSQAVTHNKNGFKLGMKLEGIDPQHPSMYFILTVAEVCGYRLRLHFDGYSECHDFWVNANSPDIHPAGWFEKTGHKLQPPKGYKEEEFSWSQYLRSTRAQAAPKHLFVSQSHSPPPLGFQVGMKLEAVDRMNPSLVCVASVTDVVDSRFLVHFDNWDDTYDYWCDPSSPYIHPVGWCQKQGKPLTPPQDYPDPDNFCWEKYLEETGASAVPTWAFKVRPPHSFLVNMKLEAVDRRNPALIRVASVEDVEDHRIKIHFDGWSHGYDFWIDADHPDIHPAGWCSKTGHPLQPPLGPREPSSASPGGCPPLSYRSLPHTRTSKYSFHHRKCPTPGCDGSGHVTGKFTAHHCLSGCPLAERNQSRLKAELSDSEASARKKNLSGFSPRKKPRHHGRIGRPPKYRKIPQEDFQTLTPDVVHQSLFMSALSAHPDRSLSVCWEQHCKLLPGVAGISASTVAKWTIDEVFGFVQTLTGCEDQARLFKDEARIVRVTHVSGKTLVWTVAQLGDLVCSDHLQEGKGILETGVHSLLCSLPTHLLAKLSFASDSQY
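AlphaScreen assay: L3MBTL1 (50 nM final) was preincubated 30 min at room temperature with biotinylated H3(1-15)K9me1 peptide (75 nM final), then 30 min with library compounds; streptavidin donor and nickel chelate acceptor beads (10 ug/mL final) added, 30 min dark.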
POLH inh = inhibitors of human DNA polymerase eta; Q9Y253; recombinant Pol eta, fluorescent DNA replication assay; Potency, µM (doses to about 114 µM), usual class: inhibitors; hit rate 1.2% among 390,000
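Fluorescent replication assay: 50 nM final substrate added after a 15 min room-temperature compound preincubation with 10 nM enzyme. Signal taken at 0 min and again at 10 min.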
WRN helicase inh = blocks human WRN helicase; hit rate 0.46% among 360,000; WRN helicase unwinding, fluorescent forked duplex, kinetic; AID 651768; Potency, µM (top dose mostly 114 µM), actives largely listed as inhibitors; Q14191; also: nearly all actives have a fitted effect of over 55% in size
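Kinetic red-fluorescence monitoring (525/598 nm) tracks WRN helicase activity after 100 nM fluorophore-quencher forked duplex and 2 mM ATP are added to 20 nM enzyme pretreated 15 min at room temperature with compound.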
POLK inh = blocks human DNA polymerase kappa activity | Q9UBT6 | purified Pol kappa, fluorescent DNA synthesis assay, 10 min | Potency, µM (top dose mostly 107 µM), actives largely listed as inhibitors | hit rate 0.53% among 400,000
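50 nM final substrate added after 15 min RT preincubation of 10 nM Pol kappa with compound; fluorescence read at 0 and 10 min.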
Pol beta inh = inhibitors of human DNA polymerase beta | Potency, µM (series often up to 114 µM), hits mostly inhibitors | hit rate 1.3% among 340,000 | Pol beta primer extension/strand displacement, fluorescence kinetic | P06746 | AID 485314
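Pol beta (10 nM) was preincubated with compound for 15 min at room temperature. The reaction was then started with 50 nM substrate and read immediately and after a further 10 min at room temperature.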
A number is an active result; [ ] = another dose, or the depositor's remark. Calls follow the shape of the dose curve; as a rule, active = well fitted curve in the direction sought with a large enough effect; inconclusive = small, poorly fitted or top-dose-only effect, or another doubt; inactive = no such curve, though single readings can be large; an effect the other way counts as inactive or inconclusive.

For O=C(Nc1ccccc1)C1CCN(S(=O)(=O)c2ccc3[nH]c4c(c3c2)CCCCC4)CC1 the results were POLI inh inactive, POLH inh inactive, POLK inh inactive and Pol beta inh inactive.
Screening Cc1ccc(S(=O)(=O)NCCN2CCN(S(=O)(=O)c3ccccc3Cl)CC2)cc1 returned POLI inh inactive, L3MBTL1 block inactive, POLH inh inactive, WRN helicase inh inactive and POLK inh inactive.
`O=C(CSc1nc2cc(Cl)ccc2s1)c1ccco1` gave POLI inh inactive, L3MBTL1 block inactive, POLH inh inactive, WRN helicase inh inactive, POLK inh inactive and Pol beta inh inactive.
Cc1ccc(C)n1-c1ccc(C(=O)NCc2ccncc2)cc1 was read as POLI inh inactive, L3MBTL1 block inactive, POLH inh inactive, WRN helicase inh inactive, POLK inh inactive and Pol beta inh inactive.
`CCC(=O)Nc1ccc(C(=O)NNC(=O)C(c2ccccc2)c2ccccc2)cc1` gave POLI inh inactive, L3MBTL1 block inactive, POLH inh inconclusive, WRN helicase inh inactive, POLK inh inactive and Pol beta inh 45µM.
`COc1ccc(NC(=O)C2Cc3ccccc3N2C(=O)c2ccccc2)c(OC)c1` (stereo not given) gave POLI inh inactive, POLH inh inactive, POLK inh inactive and Pol beta inh inactive.
Screening Cc1ccc(C(=O)OCC(=O)Nc2ncc(Cl)cc2Cl)cc1NC(=O)c1ccco1 returned POLI inh 50µM, POLH inh inconclusive, WRN helicase inh inactive, POLK inh inactive and Pol beta inh inconclusive.
For O=c1[nH]c2cc(Cl)cc([N+](=O)[O-])c2c2ccc(Cl)cc12 the results were POLH inh inactive and WRN helicase inh inactive.
Cc1nn(C(C)C(=O)NC2CCCCCC2)c(=O)c2nn(-c3ccccc3)c(C)c12 (stereo not given) was read as POLI inh inactive, POLH inh inactive, WRN helicase inh inactive, POLK inh inactive and Pol beta inh inactive.
`Cc1nc2ccc(NC(=S)NC3CC3)cc2nc1C` gave POLI inh inactive, L3MBTL1 block inactive, POLH inh inactive, WRN helicase inh inactive, POLK inh inactive and Pol beta inh inactive.
CCOc1cc(-c2nnc(SCC(=O)NCCCOC)nc2-c2ccc(OC)c(OCC)c2)ccc1OC was read as POLI inh inactive, POLH inh inactive, POLK inh inactive and Pol beta inh inactive.
`NC(=S)Nc1cccc2cccnc12` gave POLI inh inactive, L3MBTL1 block inactive, POLH inh inactive, WRN helicase inh inactive, POLK inh inactive and Pol beta inh inactive.
Screening Cc1cccc(C)c1-n1cccc1/C=C1/C(=N)N2C(=NC1=O)SN=C2S(C)(=O)=O returned POLI inh inactive, POLH inh 79µM, WRN helicase inh inactive[11.6 µM], POLK inh inactive and Pol beta inh inconclusive.
For CC(=O)Nc1cccc(NC(=O)CCn2cnc3cc(C)c(C)cc32)c1 the results were POLI inh inconclusive, L3MBTL1 block inactive, POLH inh inconclusive, WRN helicase inh inactive, POLK inh inactive and Pol beta inh 25.1µM.
Cc1ccc(C(=O)O)cc1NC(=O)c1nsc2ccccc12 was read as POLI inh inconclusive, POLK inh inactive and Pol beta inh 79µM.
O=C(CN1CCCC1)NC(c1ccccc1)c1ccccc1 was read as POLI inh inactive, L3MBTL1 block 3.98µM, POLH inh inactive, WRN helicase inh inactive, POLK inh inactive and Pol beta inh inactive.
CC(C)c1nn2c(=O)cc(COC(=O)c3cccc(NC(=O)c4cccs4)c3)nc2s1 was read as POLI inh inactive, POLH inh inactive, POLK inh inactive and Pol beta inh inactive.
For COc1cc(/C=N/Nc2ccc(S(N)(=O)=O)cc2[N+](=O)[O-])cc(OC)c1O the results were POLI inh 39.8µM, L3MBTL1 block inactive, POLH inh inconclusive, WRN helicase inh inactive[11.6 µM], POLK inh inactive and Pol beta inh inconclusive.
Screening CCC(=O)N1CCc2cc(CNC(=O)Nc3cc(Cl)ccc3C(=O)OC)ccc21 returned POLI inh inactive, POLH inh inactive, POLK inh inactive and Pol beta inh inactive.
O=C(Cn1cnc2c(oc3ccccc32)c1=O)NCc1ccccc1 was read as POLI inh inactive, L3MBTL1 block inactive, POLH inh inactive, WRN helicase inh inactive, POLK inh inactive and Pol beta inh 25.1µM.
`Cc1ccc(-c2n[nH]c(=S)n2/N=C/C=C/c2ccccc2[N+](=O)[O-])cc1` gave POLI inh inconclusive, POLH inh inconclusive, WRN helicase inh inconclusive, POLK inh inactive and Pol beta inh 31.6µM.
For Cc1nn(-c2ccccc2)c(C)c1C(=O)OCC(=O)Nc1ccccc1C(F)(F)F the results were POLI inh inactive, L3MBTL1 block inactive, POLH inh inconclusive, WRN helicase inh inactive and POLK inh inactive.
`O=c1cc(-c2ccc(O)cc2)oc2cc(OC3OC(CO)C(O)C(O)[C@H]3O[C@@H]3OC[C@@](O)(CO)C3O)cc(O)c12` (stereo not given in full) gave POLK inh inactive.
`CCN1CCCC1CNCc1cccc(OC)c1OCc1ccccc1F` (stereo not given) gave POLI inh 89µM, POLH inh inactive, WRN helicase inh inactive, POLK inh inactive and Pol beta inh inactive.
O=C(CSc1nnc(SCC(=O)c2ccco2)s1)c1ccco1 was read as POLI inh inconclusive, L3MBTL1 block inconclusive, POLH inh 16µM, WRN helicase inh inconclusive, POLK inh inconclusive and Pol beta inh 32µM.
For Cc1cc(Cl)c(OCCCn2ccnc2)c(Br)c1 the results were POLI inh inactive, L3MBTL1 block inactive, POLH inh inactive, WRN helicase inh inactive, POLK inh inactive and Pol beta inh inactive.
`Cc1ccc(CNC(=O)c2cc3c(s2)-c2c(C)cccc2OC3)cc1` gave POLI inh inconclusive, POLH inh inactive, POLK inh inactive and Pol beta inh 14µM.
For O=S(=O)(c1ccccc1)N1CCN=C1SCc1c(F)cccc1Cl the results were POLI inh inactive, POLH inh inactive, WRN helicase inh inactive, POLK inh inactive and Pol beta inh inactive.
COc1cc(/C=N\NC(=O)c2ccc(-c3ccccc3)cc2)cc(OC)c1O was read as POLI inh 31.6µM, POLH inh inconclusive, WRN helicase inh inactive[11.6 µM], POLK inh inconclusive and Pol beta inh 25.1µM.
For C=CCOC(=O)c1[nH]c2c(c1C)C(=O)CC(c1ccco1)C2 (stereo not given) the results were POLI inh inconclusive, L3MBTL1 block inconclusive, POLH inh 25µM, WRN helicase inh inconclusive, POLK inh inconclusive and Pol beta inh 13µM.
For O=C(c1ccc(COc2ccccc2[N+](=O)[O-])o1)N1CCCCC1 the results were POLI inh inactive, L3MBTL1 block inactive, POLH inh inactive, WRN helicase inh inactive, POLK inh inactive and Pol beta inh inactive.
